In the library only some 21% were active in any assay of this set; here they are far more common.
Pf growth 96h: inhibits malaria parasite growth, 96 h; P. falciparum luciferase reporter growth, 96 h; Potency, µM (series often up to 28.7 µM), hits mostly inhibitors; 320,000 compounds, 6.9% hits
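Erythrocytes infected with luciferase-expressing P. falciparum were dispensed at 2% hematocrit and 0.05% parasitemia (final), then incubated with compounds 96 hours at 37 C in 5% CO2. Luminescence after detection reagent addition reported growth.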
CHX counter: affects cycloheximide protein synthesis inhibition readout, counter-screen | cell reporter, cycloheximide protein synthesis inhibition counterscreen | max response, % | 300,000 compounds, 12% hits | AID 2314; in the data active = max response mostly above about 13%, no sharp cut-off; inactive = mostly below about 14%; note: read at 38.3 µM for the half of the compounds with a filed dose
Shiga toxin inh: blocks Shiga toxin action in Vero cells. inhibition, % at 38.7 µM. Vero cells, Shiga toxin protein synthesis inhibition reporter. 290,000 compounds, 9.2% hits; in the data active = inhibition mostly above about 28%, no sharp cut-off; inactive = mostly below about 43%
NS1 inh: influenza NS1 inhibition; Potency, µM (top dose mostly 46.1 µM); 270,000 compounds, 0.4% hits; calls by dose curve; note: actives are rising curves; nearly all actives have a fitted effect of over 50% in size
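Growth recovery, yeast-based: influenza A NS1 expressed in S. cerevisiae causes slow growth, and suppressors are detected by OD600. The parent strain without NS1 is used as positive control.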
SARS PLP yeast: inhibitors of SARS-CoV papain-like protease in yeast | S. cerevisiae expressing SARS-CoV PLpro, growth rescue | Potency, µM (titrated, usually from 32.9 µM), usual class: activators | 330,000 compounds, 0.19% hits; calls by dose curve; note: nearly all actives have a fitted effect of over 55% in size
Pf growth 48h: inhibits P. falciparum growth in the first generation, 48 h; P. falciparum luciferase growth in erythrocytes, 48 h; Potency, µM (titrated, usually from 28.7 µM), hits mostly inhibitors; 310,000 compounds, 5.9% hits; AID 504832
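Firefly luciferase activity from engineered P. falciparum reports growth; inhibitors lower the luminescent signal. Cultures contained 2% hematocrit erythrocytes at 0.1% final parasitemia.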
Numbers stand for hits; . = inactive; ? = inconclusive; / = no result shown; [ ] = remark or other dose. Unless noted, calls come from the whole dose curve; as a rule, active = well fitted inhibition curve with a large enough effect; inconclusive = small, poorly fitted or top-dose-only effect, or another doubt; inactive = no such curve, though single readings can be large or run the other way.

SMILES	Pf growth 96h	CHX counter	Shiga toxin inh	NS1 inh	SARS PLP yeast	Pf growth 48h
CC(C)CNC(=S)NC(=O)c1ccc(Cl)cc1Cl	.	43.3	54.3	.	?	.
Oc1cccc2nc3ccccc3nc12	11.7µM	20.9	.	.	.	?
CC(C)CC(c1nnnn1C1CCCC1)N1CCC(C(N)=O)CC1 (stereo not drawn)	.	.	.	/	.	.
O=C(Cc1ccccc1)N/N=C/c1cc(Br)c(Br)o1	.	42.9	38.1	.	.	.
Cc1c(C)n(C(=O)CSc2nc3ccccc3[nH]2)c2ccccc12	.	.	.	.	.	/
O=C(NC(=S)Nc1ccc(NC(=O)c2cccs2)cc1)c1ccco1	?	.	.	.	.	1.7µM
O=C1OCc2ccc(NC(=O)c3c(F)cccc3Cl)cc21	.	17	.	.	.	.
O=C(N/N=C/c1ccc([N+](=O)[O-])o1)C1CC1	4.15µM	.	.	.	.	.
O=C(Nc1cc(S(=O)(=O)N2CCOCC2)ccc1N1CCCC1)c1cc(F)c(F)cc1Cl	.	/	/	/	.	?
CCN(CC)S(=O)(=O)c1ccc(NC(=O)c2ccc(N(C)S(C)(=O)=O)cc2)cc1	8.28µM	.	.	.	.	16.5µM
O=C(COc1ccccc1)NCC1CCCO1 (stereo not drawn)	.	.	.	.	.	.
COCCn1nnnc1C(c1cc2cc(C)cc(C)c2[nH]c1=O)N1CCN(c2ccccc2F)CC1 (stereo not drawn)	?	.	.	.	.	11.7µM
Cn1nc([N+](=O)[O-])nc1Oc1ccc2ccccc2c1	.	.	.	.	.	/
O=C(CSc1nnc2ccccn12)Nc1cccc(S(=O)(=O)N2CCOCC2)c1	.	.	.	.	.	.
COc1ccc(C2c3[nH]c4ccccc4c3CCN2Cc2cccn2-c2ncccn2)cc1C (stereo not drawn)	.	.	.	.	.	?
Cc1ccc(NC(=O)CSC2=C(C#N)C(c3ccco3)C3=C(CCCC3=O)N2)cc1 (stereo not drawn)	.	18.6	.	?	.	?
Cc1ccc2c(C)nc(Nc3nc(CSc4nc5ccccc5[nH]4)cc(=O)[nH]3)nc2c1	?	.	.	.	.	10µM
COc1ccc(NC(=O)c2ccc(NC(=O)c3ccncc3)cc2)cc1	.	.	.	.	.	.
COCCNC(=O)[C@@]1(Cc2ccccc2)C=C[C@@H](C)N1C(C)=O	.	37.8	45.2	.	.	.
O=C(c1cn(-c2ccccc2)nc1-c1ccccc1)N1CCN(c2ccccn2)CC1	.	23	.	.	.	?
CCOc1ccccc1OCCCC(=O)Nc1cccc(-n2cnnn2)c1C	.	/	/	/	.	.
COC(=O)c1ccc(Nc2cc(C)nc3ccccc23)cc1	.	.	.	.	.	?
CCOC(=O)C(=O)Cc1nc2ccccc2s1	.	11.8	.	.	.	?
N#Cc1ccc(C(CC(=O)O)N2Cc3ccccc3C2=O)cc1 (stereo not drawn)	.	.	.	.	.	.[0.00184 µM]
Cc1nnc(NC(=O)CSc2ccc(-c3ccco3)nn2)s1	?	.	.	/	.	.
SMILES	Pf growth 96h	CHX counter	Shiga toxin inh	NS1 inh	SARS PLP yeast	Pf growth 48h
CC(C)Oc1ccc(C(=O)NC2=NCCS2)cc1	.	20	.	/	.	.
CCCN1CNC(=S)N(c2ccc(C(=O)OCC)cc2)C1	.	.	.	.	.	.
O=C(NCCN1CCOCC1)c1cc(-c2ccco2)on1	.	.	31	.	.	.
O=C(Nc1cccnc1)c1cccnc1	.	.	.	.	.	.
Cc1cc(C2CC(=O)Nc3ccccc3S2)c(C)s1 (stereo not drawn)	.	.	.	.	.	.
O=C1CC(C(F)(F)C(F)(F)C(F)(F)C(F)F)=Nc2ccccc2N1	.	.	.	.	.	?
Cc1ccccc1-c1noc(-c2ccccc2C(=O)N2CCCC2)n1	.	.	.	.	.	.
CCOC(=O)c1ccc2c(c1)nc(C1CCN(S(=O)(=O)c3cccs3)CC1)n2CC	8.3µM	.	.	.	.	10µM
COc1ccccc1OCCOCCOc1c(C)cc(C)cc1Br	2.9µM	.	.	.	.	.
Cc1ccc(NC(=O)c2ccc3ccccc3n2)nc1	.	38	115	.	.	.

Screening results as filed in PubChem.
